Data reported in PubChem BioAssay AID2314 (National Center for Advancing Translational Sciences (NCATS), 2010).
Values joined by “and” are separate entries in the source; they are usually repeats but may differ in a detail not shown here. Equal values may be shown once. The whole screen tested about 300,000 compounds, of which about 37,000 (12%) were called active. Rule as the data show it: active = max response mostly above about 13% (no sharp cut-off); inactive = mostly below about 14%. Only a selection was taken, and actives are over-represented in it overall. Where a structure was tested more than once in an assay, its records may differ in their call.

assay: Cycloheximide Counterscreen for Small Molecule Inhibitors of Shiga Toxin; settings: cell reporter, cycloheximide protein synthesis inhibition counterscreen; stronger effect = higher value; also: read at 38.3 µM for the half of the compounds with a filed dose; 0% is about no effect

Row | SMILES | max response
1 | O=C(NCCc1nnc2ccc(SCC(=O)N3CCOCC3)nn12)c1ccccc1 | -4.07% (inactive)
2 | Cc1oc(-c2ccccc2Cl)[n+]([O-])c1C | -1.24% (inactive)
3 | Cc1nnsc1C(=O)N/N=C/c1ccccc1Cl | -0.513% (inactive)
4 | CC(C)c1ccc(N(C(=O)c2ccco2)C(C(=O)NC2CCCC2)c2cccnc2)cc1 (centres undefined) | -5.72% (inactive)
5 | CCc1nnc(NC(=O)CSc2nnnn2-c2cccc(C(C)=O)c2)s1 | -0.713% (inactive)
6 | COc1ccc(C(=O)NC(=S)N2CCNC(=O)C2CC(=O)OC(C)C)cc1 (centres undefined) | 0.131% (inactive)
7 | COc1ccc(-c2onc(C)c2-c2ccc3c(c2)OCCO3)c(O)c1 | -1.9% (inactive)
8 | CC1CCCCC1NC(=O)/C(C#N)=C/C=C/c1ccccc1[N+](=O)[O-] (centres undefined) | 32.9% (active)
9 | CCOc1ccccc1-c1nc(CN2CCC(C(=O)N3CCOCC3)CC2)c(C)o1 | 5.66% (inactive)
10 | O=C(CC1SC(=Nc2ccccc2)N(Cc2ccccn2)C1=O)Nc1cccc(Cl)c1 (centres undefined) | 14.9% (active)
11 | Cc1cc(OCc2ccc(C(=O)Nc3ccc(C(=O)O)cc3)o2)ccc1Cl | 0.897% (inactive)
12 | Cc1[nH]c(=O)c(C(=O)/C=C/c2ccccc2)c2c1CCCC2 | -1.39% (inactive)
13 | CCN(CC(=O)NCc1cccs1)C(=O)c1ccccc1F | -0.418% (inactive)
14 | Cc1cc(C(=O)COc2ccccc2[N+](=O)[O-])c(C)n1-c1cccc(S(=O)(=O)N2CCOCC2)c1 | 0.979% (inactive)
15 | O=C(CCCCCNC(=O)c1ccccc1)N/N=C/c1ccccc1 | 13.5% (inactive)
16 | CC(C)OC(=O)c1sc2nc3c(cc2c1N)C(=O)CCC3 | 19.5% (active)
17 | Cc1nonc1C1CCCN1C(=O)c1cc(COc2cccc(C(F)(F)F)c2)on1 (centres undefined) | 27.6% (active)
18 | Cc1nnc2n1N=C(c1ccccc1)CS2 | -4.21% (inactive)
19 | CC(C)(C)c1nc2ccccc2c(=O)n1N1C(=O)c2ccccc2C1=O | -2.32% (inactive)
20 | Cc1cc(C)c2c(=O)[nH]c(SCC(=O)Nc3ccc(Br)cc3)nc2n1 | -1.25% (inactive)
21 | Cc1ccc(CNS(=O)(=O)c2ccc3c(c2)N(C)CCO3)cc1 | 13.9% (inactive)
22 | N#Cc1c(-c2ccccc2)cc(-c2ccccc2)nc1SCC(=O)O | -2.46% (inactive)

Row | SMILES | max response
23 | COc1ccccc1CNC(=O)C1CCN(S(=O)(=O)c2ccc3c(c2)CC(C)N3C(=O)C2CC2)CC1 (centres undefined) | 1.43% (inactive)
24 | O=C(NNC(=O)c1cccnc1)Nc1ccccc1 | 4.83% (inactive)
25 | COc1ccc(NC(=O)c2ccco2)cc1NC(=O)c1ccc(C#N)cc1F | 1.08% (inactive)
26 | CC(Sc1cccc[n+]1[O-])C(=O)Nc1cccc(S(=O)(=O)N2CCOCC2)c1 (centres undefined) | -2.05% (inactive)
27 | COC(=O)C1=C(N)Oc2cc(C)[nH]c(=O)c2C1c1ccc(Cl)cc1 (centres undefined) | 0.893% (inactive)
28 | COc1cc(CNc2ncn[nH]2)ccc1OCc1ccccc1C | 36.9% (active)
29 | COc1ccc(C2/C=C\CN(CC(C)C)CC(=O)N2Cc2ccc(F)cc2)cc1 (centres undefined) | -4.65% (inactive) and -3.5% (inactive)
30 | O=c1nc(N/N=C/c2ccco2)cn[nH]1 | 35.1% (active)
31 | Cc1c(NC(=O)c2c([N+](=O)[O-])cnn2C)c(=O)n(-c2ccccc2)n1C | -6.14% (inactive)
32 | CC(=O)N[C@@H](C)C(=O)N1CCC(n2nccc2NC(=O)CCCc2ccccc2)CC1 | 24.6% (active)
33 | C=CCn1c(=NC(=O)c2ccc(S(=O)(=O)N3CCCC3)cc2)sc2cc(NC(C)=O)ccc21 | -4.67% (inactive)
34 | Cn1c(=O)c2c(ncn2CC(COCc2ccccc2Cl)OCc2ccccc2Cl)n(C)c1=O (centres undefined) | -1.13% (inactive)
35 | CCOc1ccc(NC(=O)CCS(=O)(=O)c2ccc3c(c2)CCCN3C(=O)CC)cc1 | -2.69% (inactive)
36 | CCOc1ccc2nc(N(CCN(C)C)C(=O)c3ccc4ccccc4c3)sc2c1 | 8.51% (inactive)
37 | COc1ccc(-c2nn(CCC#N)cc2C(=O)Nc2ccc(C(C)=O)cc2)cc1 | 18.3% (active)
38 | O=C(NCCC1=CCCCC1)c1ccc(Cl)c([N+](=O)[O-])c1 | 39.2% (active)
39 | COc1ccc(N(C(=O)c2snc(C(N)=O)c2N)C(C(=O)NC2CCCC2)c2ccc(C)o2)c(OC)c1 (centres undefined) | -6.04% (inactive)
40 | Cc1ccc(C)c(CN2CCC(CNC(=O)Nc3ccc(C)c(F)c3)CC2)c1 | 1.71% (inactive)
41 | Cc1ccccc1OCCC(=O)OCC(=O)NC(C)c1ccccc1 (centres undefined) | 1.95% (inactive)
42 | NC(=S)N/N=C/c1ccc([N+](=O)[O-])cc1 | 2.05% (inactive)
43 | Cc1ccc(NNC(=O)c2cccs2)cc1Cl | 9.69% (inactive)
44 | Cc1ccc(OCCOCCOc2ccc(Br)cc2/C=N\NC(=O)c2ccncc2)cc1 | -4.52% (inactive)

Row | SMILES | max response
45 | CS(=O)(=O)c1sc2nc(-c3ccccc3)cc(-c3ccccc3)c2c1N | -3.03% (inactive)
46 | O=C(NCc1ccco1)/C(=C/c1ccco1)NC(=O)c1ccccc1 | -7.97% (inactive)
47 | CSc1nccc(NC(=O)c2ccc(C(C)(C)C)cc2)n1 | 38.6% (active)
48 | O=S(=O)(/C=C/c1ccccc1)N1CCNCC1 | 0.861% (inactive)
49 | CCc1nnc(NC(=O)CCN(c2ccc(C)cc2)S(=O)(=O)c2ccccc2)s1 | -1.73% (inactive)
50 | Cc1ccc(C(=O)COC(=O)CCN2C(=O)C3C4CCC(C4)C3C2=O)cc1C (centres undefined) | 11.1% (inactive)
51 | CCc1ccccc1NC(=O)CN(C)S(=O)(=O)c1ccc2c(c1)c(=O)n(C)c(=O)n2C | -5.59% (inactive)
52 | CCn1ccnc1CN(C)C(=O)c1ccc2nc(Cc3ccc(OC)cc3)oc2c1 | -0.601% (inactive)
53 | O=C(Nc1cccc([N+](=O)[O-])c1)Nn1cnnc1 | 3.77% (inactive)
54 | O=C(NC(=O)c1ccccc1N1CCCCC1)Nc1ccc(Br)cc1 | -3.48% (inactive)
55 | Cc1ccc(C(=O)Cc2nnc(C)s2)cc1 | 43.7% (active)
56 | COc1ccccc1NC(=O)c1ccc2nc(N3C(=O)CCC3=O)sc2c1 | 7.91% (inactive)
57 | O=C1/C(=C/c2ccc3c(c2)OCO3)CCC/C1=C\c1ccc2c(c1)OCO2 | 0.534% (inactive)
58 | CCOC(=O)c1c(N=CN(C)C)c(C#N)c2n1CCCC2 | -4.22% (inactive)
59 | Cc1ccc([N+](=O)[O-])cc1S(=O)(=O)N1CCCN(C)CC1 | -0.621% (inactive)
60 | O=C(Cn1c[n+](CC(=O)c2ccc([N+](=O)[O-])cc2)cn1)c1ccc([N+](=O)[O-])cc1 | 1.46% (inactive) and 22.2% (active)
61 | O=C(CCC(=O)n1ncc2ccccc21)NCc1ccccc1Cl | -1.42% (inactive)
62 | C/C=C/c1ccc(OCC(O)CN2CCCCCCC2)c(OC)c1 (centres undefined) | 9.28% (inactive)
63 | CCOC(=O)c1cc(OC(=O)c2ccccc2Cl)n(-c2ccccc2)n1 | 28.5% (inactive)
64 | CC(C)c1ccc(-c2noc(C3CCCN(S(C)(=O)=O)C3)n2)cc1 (centres undefined) | 39.9% (active)
